Experimental data as given in the supplement of paper PMC6522484.
± gives the standard deviation of the averaged measurements.

These compounds were tested on HCT116 (assay: cell viability (CellTiter-Glo) relative to plate median (fraction of plate median); higher = more viable cells). Details: 5 µM; treatment time 24 h; reporter: TCF4/Wnt.
Method in brief: (§1)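 Colorectal cancer cell lines stably transduced with lentiviral TCF/Wnt firefly luciferase reporters (7TFP or TCF4/Wnt) were seeded in 384-well plates. 24 h later they received library compounds at a final 5 µM for 24 h. Parallel plates were read for firefly luciferase or CellTiterGlo luminescence on a Tecan F500 reader. Each well's signal was normalised to the plate median (webcellHTS2, additive, no log transformation), and the mean of two independent replicates is reported.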

| SMILES | cell viability |
| --- | --- |
| CCOc1ccc2nc(S(N)(=O)=O)sc2c1 | 0.896 ± 0.15 |
| C=CCCCCCCCCC(=O)O | 1.08 ± 0.13 |
| C[C@H](N)[C@H](O)c1cccc(O)c1 | 0.997 ± 0.075 |
| CC(=O)O[C@H]1C[C@@]2(C)[C@H](c3ccoc3)OC(=O)[C@H]3O[C@]32[C@@]2(C)C1[C@]1(C)C(C[C@H]2OC(C)=O)C(C)(C)[C@H](OC(C)=O)C[C@@H]1OC(C)=O (stereo partly drawn) [11alpha-ACETOXYKHIVORIN] | 0.895 ± 0.088 |
| COc1cc(O)c2c(c1)C(=O)c1cc3c(c(OC)c1C2=O)[C@@H]1CCO[C@@H]1O3 [Aversin] | 1.18 ± 0.021 |
| C[C@H]1O[C@H](O[C@H]2[C@H](O)[C@@H](O)[C@@H](O[C@H]3[C@H](O)[C@@H](O)C(O)O[C@@H]3CO)O[C@@H]2CO)[C@H](O)[C@@H](O)[C@@H]1N[C@H]1C=C(CO)[C@@H](O)[C@H](O)[C@H]1O (stereo not given in full) | 0.96 ± 0.057 |
| COC(=O)c1c(C)cc(OC)cc1O | 1.03 ± 0.081 |
| Nc1[nH]cnc2ncnc1-2 | 1.1 ± 0.071 |
| CC(C(=O)O)c1ccc(C(=O)c2cccs2)cc1 (stereo not given) | 1.025 ± 0.0071 |
| CCOc1ccc(C(=O)c2ccc(OC)c(O)c2O)cc1 | 1.07 ± 0.028 |
| CN1C(=O)CC[C@H]1c1cccnc1 | 1.1 ± 0.078 |
| CC1=C(/C=C/C(C)=C/C=C/C(C)=C/C=C/C=C(C)/C=C/C=C(C)/C=C/C(=O)[C@]2(C)C[C@@H](O)CC2(C)C)C(C)(C)C[C@H](O)C1 | 0.966 ± 0.1 |
| C[C@@H]1NC(=O)[C@H](Cc2ccccc2)NC1=O [cyclo(alanylphenylalanyl)] | 0.997 ± 0.17 |
| CC(C(=O)O)c1cccc(C(=O)c2ccccc2)c1 (stereo not given) | 0.931 ± 0.035 |
| O=C(O)CN(CCN(CC(=O)O)CC(=O)O)CC(=O)O.[Na+].[Na+].[Na+] | 0.948 ± 0.088 |
| CN1CCCN=C1COC(=O)C(O)(c1ccccc1)C1CCCCC1 (stereo not given) | 1.15 ± 0.12 |
| Cc1ccc(S(=O)(=O)NC(=O)NN2CCCCCC2)cc1 | 0.918 ± 0.018 |
| CC[C@H]1C(=O)OC[C@@H]1Cc1cncn1C | 0.948 ± 0.13 |
| Nc1ccc(C(=O)Oc2ccccc2)c(O)c1 | 1.16 ± 0.064 |
| CC(=O)C1=C(CO)C(=O)c2cccc(O)c2C1=O [Bhimamycin E] | 1.04 ± 0.068 |

| SMILES | cell viability |
| --- | --- |
| O=C1NC(Cc2ccc(O)cc2)C(=O)N2CCCC12 (stereo not given) [Cyclo(tyrosylprolyl)] | 0.928 ± 0.023 |
| COc1cccc2c1C(=O)c1c(O)c3c(c(O)c1C2=O)C[C@@](O)(C(=O)CO)C[C@@H]3O[C@H]1C[C@H](N)[C@@H](O)[C@H](C)O1 | 0.589 ± 0.19 |
| CCCCCc1c2c(cc(O)c1C(=O)O)OC(=O)c1c(cc(OC)cc1C(=O)CCCC)O2 | 0.973 ± 0.14 |
| CC1CCC2(OC1)OC1CC3C4CCC5C[C@@H](O)CCC5(C)C4=CCC3(C)C1[C@@H]2C (stereo partly drawn) [3beta-HYDROXYISOALLOSPIROST-9(11)-ENE] | 0.997 ± 0.12 |
| COc1ccc2c(c1)OCC(Cc1ccc(OC)c(OC)c1)C2=O (stereo not given) | 1.1 ± 0.092 |
| CC(C)=CCc1c2c(c3occ(-c4ccc(O)c(O)c4)c(=O)c3c1O)C=CC(C)(C)O2 | 1.04 ± 0.067 |
| CC(=O)Oc1cc(C)c2c(c1C(OC(C)=O)OC(C)=O)Oc1c(c(C)c(OC(C)=O)c3c1C(OC(C)=O)OC3=O)OC2=O (stereo not given) | 0.975 ± 0.025 |
| COc1cc([C@@H]2c3cc4c(cc3[C@@H](O[C@@H]3O[C@@H]5CO[C@@H](c6cccs6)O[C@H]5[C@H](O)[C@H]3O)[C@H]3COC(=O)[C@H]23)OCO4)cc(OC)c1O | 0.747 ± 0.0014 |
| CC[n+]1c(-c2ccccc2)c2cc(N)ccc2c2ccc(N)cc21 | 1.1 ± 0.057 |
| C=CCCCCCCCCCCCC(O)CC(O)COC(C)=O (stereo not given) | 0.9555 ± 0.0064 |
| CN(C)CCC(c1ccc(Br)cc1)c1ccccn1 (stereo not given) | 1.055 ± 0.0071 |
| C[C@]12CCC(=O)C=C1CC[C@@H]1[C@@H]2C(=O)C[C@@]2(C)[C@H]1CC[C@]2(O)C(=O)CO | 1.02 ± 0.12 |
| CC(C)(S)[C@@H](N)C(=O)O | 0.956 ± 0.13 |
| CO/N=C(\C(=O)N[C@@H]1C(=O)N2C(C(=O)OCOC(=O)C(C)(C)C)=C(/C=C\c3scnc3C)CS[C@H]12)c1csc(N)n1 | 0.985 ± 0.0042 |
| Nc1ccc(S(=O)(=O)Nc2ccccn2)cc1 | 0.949 ± 0.067 |
| CCOC(=O)C1=C(C)NC(C)=C(C(=O)OC)C1c1cccc([N+](=O)[O-])c1 (stereo not given) | 1.02 ± 0.15 |
| O=C1O[C@H]([C@@H](O)CO)C(O)=C1O | 1.02 ± 0.12 |
| CC1(C)CC[C@]2(C(=O)O)CC[C@]3(C)C(=CC[C@@H]4[C@@]5(C)CC[C@H](O)C(C)(C)[C@@H]5[C@H](O)C[C@]43C)[C@@H]2C1 | 0.955 ± 0.092 |
| CC(=O)CC(c1ccccc1)c1c(O)c2ccccc2oc1=O (stereo not given) | 1.14 ± 0.078 |
| C=CCCCCCCCCC(=O)[O-].C=CCCCCCCCCC(=O)[O-].[Zn+2] | 0.903 ± 0.011 |

What follows are compounds tested on SW480 in the same assay as above. Details: 5 µM; treatment time 24 h; reporter: 7TFP.
Method in brief: as §1

| SMILES | cell viability |
| --- | --- |
| CCOc1ccc2nc(S(N)(=O)=O)sc2c1 | 0.961 ± 0.014 |
| C=CCCCCCCCCC(=O)O | 1 ± 0.022 |
| C[C@H](N)[C@H](O)c1cccc(O)c1 | 1.06 ± 0.035 |
| CC(=O)O[C@H]1C[C@@]2(C)[C@H](c3ccoc3)OC(=O)[C@H]3O[C@]32[C@@]2(C)C1[C@]1(C)C(C[C@H]2OC(C)=O)C(C)(C)[C@H](OC(C)=O)C[C@@H]1OC(C)=O (stereo partly drawn) [11alpha-ACETOXYKHIVORIN] | 0.941 ± 0.013 |
| COc1cc(O)c2c(c1)C(=O)c1cc3c(c(OC)c1C2=O)[C@@H]1CCO[C@@H]1O3 [Aversin] | 1.12 ± 0.021 |
| C[C@H]1O[C@H](O[C@H]2[C@H](O)[C@@H](O)[C@@H](O[C@H]3[C@H](O)[C@@H](O)C(O)O[C@@H]3CO)O[C@@H]2CO)[C@H](O)[C@@H](O)[C@@H]1N[C@H]1C=C(CO)[C@@H](O)[C@H](O)[C@H]1O (stereo not given in full) | 0.988 ± 0.012 |
| COC(=O)c1c(C)cc(OC)cc1O | 0.951 ± 0.05 |
| Nc1[nH]cnc2ncnc1-2 | 1.82 ± 0.028 |
| CC(C(=O)O)c1ccc(C(=O)c2cccs2)cc1 (stereo not given) | 1.02 ± 0.014 |
| CCOc1ccc(C(=O)c2ccc(OC)c(O)c2O)cc1 | 1 ± 0.038 |
| CN1C(=O)CC[C@H]1c1cccnc1 | 1.07 ± 0.014 |
| CC1=C(/C=C/C(C)=C/C=C/C(C)=C/C=C/C=C(C)/C=C/C=C(C)/C=C/C(=O)[C@]2(C)C[C@@H](O)CC2(C)C)C(C)(C)C[C@H](O)C1 | 0.997 ± 0.033 |
| C[C@@H]1NC(=O)[C@H](Cc2ccccc2)NC1=O [cyclo(alanylphenylalanyl)] | 0.96 ± 0.025 |
| CC(C(=O)O)c1cccc(C(=O)c2ccccc2)c1 (stereo not given) | 1.04 ± 0.028 |
| O=C(O)CN(CCN(CC(=O)O)CC(=O)O)CC(=O)O.[Na+].[Na+].[Na+] | 1.01 ± 0.035 |
| CN1CCCN=C1COC(=O)C(O)(c1ccccc1)C1CCCCC1 (stereo not given) | 1.05 ± 0.042 |
| Cc1ccc(S(=O)(=O)NC(=O)NN2CCCCCC2)cc1 | 0.968 ± 0.019 |
| CC[C@H]1C(=O)OC[C@@H]1Cc1cncn1C | 1.015 ± 0.0071 |
| Nc1ccc(C(=O)Oc2ccccc2)c(O)c1 | 1.05 ± 0.042 |
| CC(=O)C1=C(CO)C(=O)c2cccc(O)c2C1=O [Bhimamycin E] | 0.9945 ± 0.0021 |

| SMILES | cell viability |
| --- | --- |
| O=C1NC(Cc2ccc(O)cc2)C(=O)N2CCCC12 (stereo not given) [Cyclo(tyrosylprolyl)] | 0.9425 ± 0.0021 |
| COc1cccc2c1C(=O)c1c(O)c3c(c(O)c1C2=O)C[C@@](O)(C(=O)CO)C[C@@H]3O[C@H]1C[C@H](N)[C@@H](O)[C@H](C)O1 | 1.11 ± 0.13 |
| CCCCCc1c2c(cc(O)c1C(=O)O)OC(=O)c1c(cc(OC)cc1C(=O)CCCC)O2 | 1 ± 0.013 |
| CC1CCC2(OC1)OC1CC3C4CCC5C[C@@H](O)CCC5(C)C4=CCC3(C)C1[C@@H]2C (stereo partly drawn) [3beta-HYDROXYISOALLOSPIROST-9(11)-ENE] | 0.973 ± 0.052 |
| COc1ccc2c(c1)OCC(Cc1ccc(OC)c(OC)c1)C2=O (stereo not given) | 1.02 ± 0.044 |
| CC(C)=CCc1c2c(c3occ(-c4ccc(O)c(O)c4)c(=O)c3c1O)C=CC(C)(C)O2 | 1.03 ± 0.028 |
| CC(=O)Oc1cc(C)c2c(c1C(OC(C)=O)OC(C)=O)Oc1c(c(C)c(OC(C)=O)c3c1C(OC(C)=O)OC3=O)OC2=O (stereo not given) | 0.943 ± 0.064 |
| COc1cc([C@@H]2c3cc4c(cc3[C@@H](O[C@@H]3O[C@@H]5CO[C@@H](c6cccs6)O[C@H]5[C@H](O)[C@H]3O)[C@H]3COC(=O)[C@H]23)OCO4)cc(OC)c1O | 0.952 ± 0.14 |
| CC[n+]1c(-c2ccccc2)c2cc(N)ccc2c2ccc(N)cc21 | 1.22 |
| C=CCCCCCCCCCCCC(O)CC(O)COC(C)=O (stereo not given) | 1.005 ± 0.0071 |
| CN(C)CCC(c1ccc(Br)cc1)c1ccccn1 (stereo not given) | 0.922 ± 0.061 |
| C[C@]12CCC(=O)C=C1CC[C@@H]1[C@@H]2C(=O)C[C@@]2(C)[C@H]1CC[C@]2(O)C(=O)CO | 0.957 ± 0.0057 |
| CC(C)(S)[C@@H](N)C(=O)O | 0.9765 ± 0.0092 |
| CO/N=C(\C(=O)N[C@@H]1C(=O)N2C(C(=O)OCOC(=O)C(C)(C)C)=C(/C=C\c3scnc3C)CS[C@H]12)c1csc(N)n1 | 0.901 ± 0.0071 |
| Nc1ccc(S(=O)(=O)Nc2ccccn2)cc1 | 0.981 ± 0.055 |
| CCOC(=O)C1=C(C)NC(C)=C(C(=O)OC)C1c1cccc([N+](=O)[O-])c1 (stereo not given) | 0.95 ± 0.057 |
| O=C1O[C@H]([C@@H](O)CO)C(O)=C1O | 1.01 ± 0.035 |
| CC1(C)CC[C@]2(C(=O)O)CC[C@]3(C)C(=CC[C@@H]4[C@@]5(C)CC[C@H](O)C(C)(C)[C@@H]5[C@H](O)C[C@]43C)[C@@H]2C1 | 0.992 ± 0.026 |
| CC(=O)CC(c1ccccc1)c1c(O)c2ccccc2oc1=O (stereo not given) | 0.989 ± 0.073 |
| C=CCCCCCCCCC(=O)[O-].C=CCCCCCCCCC(=O)[O-].[Zn+2] | 0.964 ± 0.023 |
